# Assay outcomes deposited in PubChem BioAssay by Sanford-Burnham Center for Chemical Genomics.
# CYP2C9 inhib = inhibitors of human CYP2C9; inhibition, % at 5 µM; 96,000 compounds, 20% hits; AID 777; P11712; CYP2C9 Supersomes, luciferin-H conversion, luminescence;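 active = blocking of liver enzyme CYP2C9 beyond about 50% at 5 µM, limit read from the data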
# Target sequence (P11712 whole entry, looked up): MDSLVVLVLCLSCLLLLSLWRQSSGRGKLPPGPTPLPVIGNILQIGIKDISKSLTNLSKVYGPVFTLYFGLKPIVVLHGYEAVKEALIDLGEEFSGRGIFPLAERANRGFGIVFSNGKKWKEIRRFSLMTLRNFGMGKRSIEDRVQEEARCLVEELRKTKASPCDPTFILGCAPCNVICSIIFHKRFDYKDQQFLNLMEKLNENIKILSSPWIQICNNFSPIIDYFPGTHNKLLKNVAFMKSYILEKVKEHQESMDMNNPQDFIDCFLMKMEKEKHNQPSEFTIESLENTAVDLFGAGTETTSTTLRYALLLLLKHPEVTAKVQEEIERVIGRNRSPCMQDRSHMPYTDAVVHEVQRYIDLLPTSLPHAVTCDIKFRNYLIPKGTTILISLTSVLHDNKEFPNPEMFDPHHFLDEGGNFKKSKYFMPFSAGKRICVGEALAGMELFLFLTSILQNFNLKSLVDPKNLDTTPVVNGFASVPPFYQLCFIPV
# CYP2C9 act = activators of human CYP2C9; P11712; recombinant CYP2C9, luciferin-H conversion, luminescence; hits give high values; factor 1 = untreated enzyme, 0 = blocked; activation factor at 5 µM; 96,000 compounds, 1.4% hits; AID 1024;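 active = activation factor of 2 or more for CYP2C9 at a 5 µM dose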
# CYP2C19 activ = activators of human cytochrome P450 2C19. recombinant CYP2C19, luciferin-H EGE luminescence; hits give high values; 0 = fully inhibited enzyme, 1 = untreated enzyme. 96,000 tested, under 10 active. activation factor at 5 µM. P33261. AID 1025;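 active = activation factor of at least 2 at 5 µM in the primary screen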
# CYP2C19 inhib = inhibitors of human CYP2C19 | CYP2C19 Supersomes, luciferin-H EGE luminescence, 30 min | inhibition, % at 5 µM | 96,000 compounds, 21% hits | AID 778;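 active = CYP2C19 inhibition above a set limit at 5 µM in the primary screen, cut at about 50% in these data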
# Numbers stand for hits; 0 = inactive. Only some compounds are listed: those with a hit (about 31% of all), similar ones and a draw of the others.
SMILES,CYP2C9 inhib,CYP2C9 act,CYP2C19 activ,CYP2C19 inhib
COCCCNC(=O)CS(=O)Cc1nc(-c2ccccc2C)oc1C (stereo not given),0,0,0,0
COc1cccc(C(=O)N(Cc2cc3cc(C)ccc3[nH]c2=O)CC2CCCO2)c1 (stereo not given),0,0,0,0
COC(=O)C1=C(N)Oc2cc(C)[nH]c(=O)c2C1c1ccncc1 (stereo not given),51,0,0,0
CCc1ccc(C(=O)CSc2ncn[nH]2)cc1,0,0,0,75
Cc1cc(Cl)ccc1OCCCC(=O)N1CCN(C)CC1,0,2.1,0,50.9
COC(=O)c1cc(OC)c(OC)cc1-n1cnc2cc(OC)c(OC)cc2c1=O,0,0,0,0
CC(=O)c1cccc(NC(=O)C2CCN(S(=O)(=O)c3ccccc3)CC2)c1,0,0,0,67.5
CC1CC(C)CN(c2cc(=O)n(Cc3ccc(F)cc3)c(=O)[nH]2)C1 (stereo not given),0,0,0,0
CCCCCCCCOC(=O)C(NC(=O)CCC(=O)Nc1ccc(S(N)(=O)=O)cc1)C(O)c1ccccc1 (stereo not given),62,0,0,54
Cc1[nH]c2ccc(-c3n[nH]c(=S)n3C)cc2c1C,0,0,0,0
COc1ccc(N2CCN(C(=O)CSc3nnc(-c4cccnc4)n3-c3ccccc3)CC2)cc1,0,0,0,0
O=C(CSc1nccc(=O)[nH]1)Nc1ccc(Br)c(Cl)c1,79.4,0,0,0
CCN1CCN(S(=O)(=O)c2ccc3[nH]c(=O)oc3c2)CC1,0,0,0,0
Cc1cc(C2N=C(N)Nc3nc4ccccc4n32)c(C)n1-c1ccccc1Cl (stereo not given),80,0,0,69
Cc1ccc(S(=O)(=O)N(CC(O)CN2C(=O)NC(C)(C)C2=O)c2ccccc2)cc1 (stereo not given),0,0,0,0
Cc1ccc(N(CC(=O)N/N=C/c2cc(C)n(-c3ccccc3)c2C)S(C)(=O)=O)c(C)c1,0,0,0,0
CCOC(=O)CSc1nnc(Cc2ccccc2)n1CC1CCCO1 (stereo not given),0,0,0,0
O=P(O)(O)C(O)C(F)(F)C(F)(F)C(F)(F)C(F)F (stereo not given),0,0,0,0
O=c1ccc2cc3c([nH]c4ccc(Br)cc43)oc-2c1O,0,0,0,0
COc1ccc(Cn2nnnc2C(C(C)C)N(Cc2ccco2)Cc2cccs2)cc1 (stereo not given),66,0,0,56
Cc1ccc(C)c(NC(=S)NC(NC(=O)Cc2cccc3ccccc23)C(Cl)(Cl)Cl)c1 (stereo not given),0,0,0,0
CN=C(Nc1cc(C)nn1-c1ccccc1)c1ccc(F)cc1,0,0,0,91.7
CCC(C)[C@@H](C(=O)Nc1ccc2c(c1)OCO2)N1Cc2ccccc2C1=O (stereo not given in full),51,0,0,69
COc1ccc(C(=O)Nc2ccc(S(=O)(=O)N3CCCC3)cc2)c(OC)c1,0,0,0,0
C=CCn1c(=N)c(C(=O)NCCCOC)cc2c(=O)n3cc(C)ccc3nc21,0,0,0,0
SMILES,CYP2C9 inhib,CYP2C9 act,CYP2C19 activ,CYP2C19 inhib
CCOC(=O)N1CCC(NC(=O)C(NC(=O)C2CCC(C)CC2)C(C)CC)CC1 (stereo not given),0,0,0,52.6
CN(C)S(=O)(=O)c1ccc(N2CCCC2)c(C(=O)NCc2ccc(Cl)cc2)c1,0,0,0,0
CCCC(C)C(=O)Nc1nc(C)c(-c2csc(Nc3ccccc3OC)n2)s1 (stereo not given),74,0,0,0
COc1ccc(C)cc1NC(=O)CSc1nnc(-c2ccco2)n1Cc1ccco1,0,0,0,0
Cn1cccc1Cc1nnc(SCC(=O)NCC2CCCO2)n1CCc1ccccc1 (stereo not given),0,0,0,0
CCN=C1SC(CC(=O)Nc2sc3c(c2C#N)CCCC3)C(=O)N1CC (stereo not given),53.2,0,0,0
CCn1c2ccccc2c2cc(NC(=O)COc3ccc(OC)cc3)ccc21,0,0,0,65
COc1ccc2[nH]c(C)c(CCN(Cc3cccs3)C(=S)Nc3ccccc3)c2c1,86,0,0,50
Cc1ccc(S(=O)(=O)N2CCN(C(=O)c3cc4c(C)nn(-c5ccccc5)c4s3)CC2)cc1,0,0,0,0
O=C1CC(c2cccc(Cl)c2)CC(O)=C1C=NCCCO (stereo not given),0,2.7,0,0
CCC12CN3CC(CC)(CN(C1)C3c1c(O)ccc3ccccc13)C2=O (stereo not given),0,0,0,54
CCCc1cc(C(=O)Nc2cc(C)on2)no1,0,0,0,0
CCCCCn1c(N)c(-c2nc3ccccc3s2)c2c([N+](=O)[O-])nn(CC)c(=O)c21,72.4,0,0,0
CCn1cc(Br)c(C(=O)N(C)Cc2ccccc2)n1,0,0,0,92.0
CCOC(=O)N1CCN(Cc2nc3c(c(=O)n(C)c(=O)n3C)n2Cc2cccc(C)c2)CC1,67.4,0,0,85.6
COC(=O)CN(C#N)c1nc(SC)nc(N(C)C)n1,0,0,0,56
CCCc1nn(-c2cc(Cl)ccc2OC)c2c1C(=O)CCC2,0,0,0,58.6
Cc1noc(C)c1S(=O)(=O)N1CCC(Cc2ccccc2)CC1,58.9,0,0,0
CCOc1ccc(-c2nnc3ccc(SCC(=O)N4CCCCC4)nn23)cc1,0,0,0,0
CCCn1c(N)c(C(=O)CSc2nnnn2-c2ccc(O)cc2)c(=O)n(C)c1=O,0,0,0,0
CC(=O)c1ccc(N2CCC(c3cc(-c4ccc(Cl)cc4)n[nH]3)CC2)c([N+](=O)[O-])c1,57,0,0,56
COc1ccc(C2(CNC(=O)CCC(=O)O)CCCC2)cc1OC,0,0,0,0
CCS(=O)(=O)NCCc1csc(-c2ccccc2)n1,0,0,0,72.8
Cc1cc(C)nc(NC(=O)CSc2nc3ccccc3o2)n1,0,0,0,63
O=C(NC(=O)c1cccc(Cl)c1)OC[C@@H]1CCCN2CCCCC12 (stereo not given in full),0,0,0,0
SMILES,CYP2C9 inhib,CYP2C9 act,CYP2C19 activ,CYP2C19 inhib
Cc1c(Cl)c(C(=O)NNC(=S)Nc2ccccc2)nn1C,0,0,0,78
CCOc1ccc(C2=C/C(=C/c3cccnc3)C(=O)O2)cc1,0,0,0,0
Cc1cc(C(=O)Nc2c(F)cc(F)cc2Br)c(C)o1,0,0,0,0
Cc1ccc(C(=O)CSc2ccccn2)cc1,0,0,0,82.5
CC(=O)c1cc(-c2nc3ccccc3n2C)n(C)c1,72.8,0,0,56.2
Cc1c(NC(=O)c2ccccc2F)c(=O)n(-c2ccccc2)n1C,0,0,0,0
CC1CCN(Cc2c(C#N)c3ccccc3n2C)CC1,0,0,0,81
Cc1ccc(C(=O)CN(C(=O)c2ccc(Cl)c(Cl)c2)N2C(=O)C3C4C=CC(C4)C3C2=O)cc1 (stereo not given),93,0,0,79
N#Cc1nc(COc2ccccc2)oc1N1CCCCCC1,0,0,0,0
COc1ccccc1C(=O)n1nc(-c2ccccc2)nc1NCc1ccco1,59.3,0,0,61.3
Cc1ccc(N2CCN(C(=O)c3ccccc3)CC2)c(C)c1,76,0,0,96
CC(C)N(Cc1nc(-c2ccccc2)no1)C(=O)c1ccc(Br)o1,64,0,0,73
CC(=O)N(Cc1ccccc1)c1ncc2c(n1)c(=O)c(C#N)c1ccccn12,0,0,0,0
CCc1ccc(NC2CC(=O)N(c3ccc(OC)cc3OC)C2=O)cc1 (stereo not given),0,0,0,0
COc1ccccc1CN(Cc1nc2ccccc2c(=O)[nH]1)C(=O)Nc1ccccc1,0,0,0,0
Cc1ccc(-c2csc3ncn(/N=C/N(C)C)c(=O)c23)o1,0,0,0,74
